Bioassay records: PubChem, National Center for Advancing Translational Sciences (NCATS)
Sampled rows, rich in hits. Any-hit rate of the full collection: about 12%.
L3MBTL1 inh: blocks human L3MBTL1; Q9Y468; AlphaScreen L3MBTL1–H3K9me1 peptide binding; Potency, µM (top dose mostly 57.1 µM), most hits filed as inhibitors; actives 0.66% (n = 230,000); also: nearly all actives have a fitted effect of over 60% in size
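Read-out is AlphaScreen signal from streptavidin donor and nickel chelate acceptor beads (10 ug/mL final each) bridging L3MBTL1 (50 nM) and biotinylated K9-monomethylated H3(1-15) peptide (75 nM), after 30 min compound exposure at room temperature.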
G9a block: blocks human histone lysine methyltransferase G9a; Q96KQ7; G9a H3K9 monomethylation, AlphaScreen, 2 h; actives 8.8% (n = 350,000); Potency, µM (series often up to 102 µM), actives largely listed as inhibitors; also: nearly all actives have a fitted effect of over 75% in size
Target sequence (Q96KQ7 913-1193 limits assumed): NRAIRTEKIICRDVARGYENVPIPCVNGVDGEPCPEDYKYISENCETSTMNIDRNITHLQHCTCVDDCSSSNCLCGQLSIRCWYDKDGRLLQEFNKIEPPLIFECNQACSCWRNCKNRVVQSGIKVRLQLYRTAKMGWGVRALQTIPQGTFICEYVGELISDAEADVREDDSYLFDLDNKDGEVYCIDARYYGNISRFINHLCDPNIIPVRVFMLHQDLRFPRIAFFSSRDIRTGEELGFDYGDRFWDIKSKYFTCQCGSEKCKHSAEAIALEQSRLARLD
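Step 1: enzyme (final 20 nM) with compound, 15 min RT. Step 2: substrate peptide 500 nM and SAM 20 uM, 2 h RT. Step 3: anti-H3K9me1 antibody and AlphaScreen beads, 10 min, then plate read.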
JMJD2A Tudor inh: blocks the human JMJD2A Tudor domain. AID 504339. AlphaScreen JMJD2A-Tudor / H3K4me3 peptide binding. O75164. Potency, µM (top dose mostly 114 µM), most hits filed as inhibitors. actives 4.4% (n = 390,000); also: nearly all actives have a fitted effect of over 50% in size
Sfp inh: Sfp phosphopantetheinyl transferase inhibition. Q9F4F7. Biochemical Sfp PPTase activity, qHTS. actives 3.5% (n = 310,000). Potency, µM, most hits filed as inhibitors. AID 1490;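 also: the enzyme is Sfp with the accession as filed and its product quenches rhodamine fluorescence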
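Fluorescence-quenching assay with 15 nM Sfp, 5 uM rhodamine-CoA and 12.5 uM BHQ-2-labelled ybbR peptide in pH 7.6 Hepes/MgCl2 buffer. Enzyme was pre-incubated with compound for 15 min at room temperature. Rate was taken from the 30-min fluorescence change (525/598 nm).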
BAZ2B block: blocks human BAZ2B. Q9UIF8. AlphaScreen BAZ2B-H3K14Ac peptide displacement. Potency, µM (doses to about 114 µM), hits mostly inhibitors. actives 4.4% (n = 360,000); also: nearly all actives have a fitted effect of over 60% in size
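In this displacement format the biotinylated H3(5-23) peptide acetylated at Lys14 serves as ligand at 50 nM, with BAZ2B at 50 nM in PBS pH 7.4 containing 0.01% Tween-20. Donor and acceptor beads are 10 ug/mL final.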
HP1b chromo inh: HP1-beta chromodomain-methylated histone interaction inhibition | P83916 | AlphaScreen HP1-beta / biotin-H3K9me3 peptide binding | Potency, µM (highest dose often 114 µM), usual class: inhibitors | actives 0.56% (n = 390,000); also: nearly all actives have a fitted effect of over 70% in size
Target sequence (P83916 whole entry, looked up): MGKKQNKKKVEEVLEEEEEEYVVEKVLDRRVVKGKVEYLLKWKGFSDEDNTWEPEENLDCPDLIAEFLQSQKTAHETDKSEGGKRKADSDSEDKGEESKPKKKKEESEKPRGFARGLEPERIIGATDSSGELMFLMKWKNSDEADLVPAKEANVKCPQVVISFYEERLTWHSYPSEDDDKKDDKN
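Compound inhibition of the preformed complex between 50 nM HP1-beta and 50 nM biotinylated H3K9me3 peptide was read by AlphaScreen. Buffer was PBS pH 7.4 with 0.01% Tween-20. Incubations ran 30 min at room temperature, with 10 ug/mL donor/acceptor beads.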
Numbers stand for hits; 0 = inactive; ? = inconclusive; - = no result given; [ ] = remark or other dose. Calls follow the shape of the dose curve; as a rule, active = well fitted curve in the direction sought with a large enough effect; inconclusive = small, poorly fitted or top-dose-only effect, or another doubt; inactive = no such curve, though single readings can be large; an effect the other way counts as inactive or inconclusive.

SMILES	L3MBTL1 inh	G9a block	JMJD2A Tudor inh	Sfp inh	BAZ2B block	HP1b chromo inh
Cc1ccc(C(=O)NCCCNC(=O)c2ccc(Cl)cc2)cn1	-	0	0	0	0	0
O=C(NCc1cccc(Cl)c1)C1CCCN(c2nn3cc(-c4ccc(F)cc4)nc3s2)C1 (stereo not drawn)	-	?	0	-	0	?
Cc1ncsc1C(=O)N1CCCC(CNS(=O)(=O)c2cccs2)C1 (stereo not drawn)	0	0	0	0	0	0
COc1ccccc1C(=O)Nc1ccc2nc(N3CCC(C)CC3)cc(C)c2c1	-	0	0	-	0	0
CC1(c2ccccc2)NC(=O)N(CC(=O)Nc2ccc(N3CCOCC3)cc2N2CCOCC2)C1=O (stereo not drawn)	0	56µM	0	-	0	0
CCN1CCN(c2cc(C)c3cc(NC(=S)NCc4cccs4)ccc3n2)CC1	-	45µM	?	0	0	0
COC(=O)c1ccc(NC(=O)CN(CCc2ccccc2)S(=O)(=O)c2ccc(OC)cc2)cc1	-	0	0	-	0	0
O=C(C=Cc1ccco1)c1cc(Cl)ccc1O	-	-	22µM	-	-	50µM
COc1cccc(-c2nc(CS(=O)(=O)CC(=O)N3CCN(c4ccccc4)CC3)c(C)o2)c1	-	0	?	-	?	0
Oc1c(CN2CCOCC2)cc(CN2CCOCC2)c(O)c1CN1CCOCC1	-	-	7.9µM	-	-	8.9µM
COCC(=O)Nc1nnc(-c2cccs2)s1	-	44.7µM	0	0	0	0
N[C@H](Cc1cnc[nH]1)C(=O)O	-	0	-	0	-	-
Cc1ccc(-c2nn(-c3ccccc3)cc2CO)cc1	-	0	0	0	0	0
CC(=O)c1ccc(C(=O)N(CCCN(C)C)c2nc3c(C)c(C)ccc3s2)cc1	-	0	?	-	?	?
CCOc1ccc(-n2nc(CO)c(C(=O)NCc3cccs3)n2)cc1	-	0	0	-	0	0
CC(=O)N1CCN(c2ccc(NCc3cccs3)cc2)CC1	0[11.4 µM]	6.3µM	0[11.4 µM]	22µM	?	0
O=C(NCCN1CCN(c2cccc(Cl)c2)CC1)Nc1ccccc1C(F)(F)F	-	0	0	-	0	0
COc1ccc(CCNC(=O)Cn2cc(C(=O)c3ccccc3)c(=O)c3ccc(C)nc32)cc1OC	-	0	0	-	0	0
CCC(=O)Nc1nc(-c2ccc3c(c2)OCCO3)cs1	0	0	0	0	0	0
COC(=O)c1ccc(NS(=O)(=O)c2ccc3[nH]c4c(c3c2)CCCCC4)cc1	-	?	?	-	0	0
O=C(NCc1ccco1)c1ccccc1-c1nc(-c2ccc(F)cc2)no1	0	?	0	0	0	0
CC(C)CC(=O)Nc1ccc(Nc2ccccc2)cc1	0	20µM	0	0	?	0
Cc1ccccc1CN1CCNC(=O)C1CC(=O)NCCN1CCCCC1=O (stereo not drawn)	-	79µM	0	0	0	0
CCCCCC[n+]1c(-c2ccc(Cl)cc2Cl)csc1Nc1ccccc1	0	?	?	0	?	0
CCn1c2ccccc2c2cc(/C=N/n3c(C)nnc3C)ccc21	-	0[12.7 µM]	0	50µM	0	0
SMILES	L3MBTL1 inh	G9a block	JMJD2A Tudor inh	Sfp inh	BAZ2B block	HP1b chromo inh
NNC(=O)c1cccn(Cc2cccc(C(F)(F)F)c2)c1=O	-	0	0	0	0	0
FC(F)(F)c1cccc(-n2c(Cn3nnc4ccccc43)n[nH]c2=S)c1	0	-	0	89.1µM	0	0
C(=N\Nc1nn2cnnc2c2ccccc12)/c1ccco1	-	0	0	50.1µM	0	0
CCOc1ccc(C(=O)N[C@H](C(=O)Nc2ccccc2OC)C(C)C)cc1	-	0	0	0	0	0
O=C(NCCCn1ccnc1)/C(=C\c1ccco1)NC(=O)c1ccco1	-	?	0	0	89µM	0
O=C(CNC(=O)c1ccc2n[nH]nc2c1)OC(C(=O)Nc1cc(C(F)(F)F)ccc1Cl)c1ccccc1 (stereo not drawn)	-	-	0	-	-	-
O=C(O)c1ccc(NC2=C(Cl)C(=O)c3ccccc3C2=O)cc1	?	?	?	22µM	50µM	0
CC(=O)/C(=N/Nc1ccc(C)cc1)Sc1nnc(CCc2ccccc2)n1-c1ccccc1	0	?	?	0	0	0
COc1nccnc1NS(=O)(=O)c1ccc(NC(=S)NC(=O)/C=C/c2ccccc2)cc1	0	?	79µM	0	0	0
COc1ccc(/C=N\NC(=O)c2ccc(F)cc2)cc1COc1ccccc1C(N)=O	-	35.5µM	0	0	0	0
COCCNCCCCOc1ccccc1-c1ccccc1	0	7.08µM	3.16µM	0	56.2µM	?
N#Cc1ccccc1OCCOCCNC1CCCC1	0	10µM	?	0	?	0
Cc1cc(C(=O)NNc2ccc(F)cc2)no1	0	28µM	0	0	0	0
CC1(c2ccccc2)NC(=O)N(CC(=O)Nc2ccc(S(=O)(=O)NC3=NCCCCC3)cc2)C1=O (stereo not drawn)	-	-	0	-	-	0
COC(=O)[C@H](CC(C)C)NC(=O)Cn1cnc(C(=O)Nc2ccc(C)c(C)c2)n1	0	-	0	-	-	0
Cc1cccc2nc(Cn3c(=O)n(-c4ccccc4)c(=O)c4c5c(sc43)CCC5)cc(=O)n12	-	0	0	-	0	0
CCOC(=O)c1c(S(=O)(=O)NCCCc2ccco2)c(C)n(C)c1C	-	44.7µM	?	0	56.2µM	0
O=C(Cn1ncn2c(cc3ccccc32)c1=O)NCCCc1ccccc1	-	0	0	0	0	0
COc1ccccc1OCCNC1CCCC1	-	40µM	3.5µM	0	?	0
O=C(Nc1ccc(N2CCOCC2)cc1)c1cc2c(s1)CCCCC2	0	32µM	79µM	0	?	?
CC(Oc1ccccc1Cl)C(=O)Nc1ccccc1C(=O)N1CCOCC1 (stereo not drawn)	-	0	0	0	0	0
CCCCCc1cc(=O)oc2c(C(CCN3CCCC3)c3ccc4c(c3)OCO4)c(OC)cc(OC)c12 (stereo not drawn)	-	-	50.1µM	39.8µM	-	0
Cc1ccc(N=Cc2c(O)c3ccccc3oc2=O)c(C)c1	-	0	0	0	0	0
C#CCOCCOCCOCCNc1nc(N2CCN(C(=O)[C@H](CCC(=O)O)n3cc(C(N)CO)nn3)CC2)nc(N2CCN(C(=O)[C@H](CCC(=O)O)n3cc(C(N)[C@H](C)CC)nn3)CC2)n1 (stereo partly drawn)	0	0	35.5µM	?	35.5µM	0
CN(C)C(=S)NC(=O)C(c1ccccc1)c1ccccc1	0[11.4 µM]	79µM	0	0	0	0
CCc1noc(C)c1C(=O)Nc1cc(S(=O)(=O)N2CCOCC2)ccc1OC(C)C	0	12.6µM	0	-	0	0
